# Measured values taken from PubChem BioAssay AID463173 (ICCB-Longwood Screening Facility, Harvard Medical School, 2010).
# Screen size: about 52,000 compounds; about 1,700 (3.3%) were called active. The sample holds actives, similar compounds and a random draw of the others, so the mix is not that of the screen. A number with no mark means an inactive call. Cut-off read from the data, not from the text of the source: active = survival mostly below about 52% (no sharp cut-off); inactive = mostly above about 56%.
# Test system: Wild type
# Experiment: growth inhibition of S. aureus wild type versus tarO mutant, primary screen, teichoic acid synthesis inhibitors, RN4220, OD600 (AID 463173)
# Settings: S. aureus RN4220 wild type/DeltatarO growth, OD600, 18 h, active compounds read low, screened at 18.75 µg/mL (by protocol)
row,Structure (SMILES),survival
1,CCOC(=O)c1c(-c2ccccc2)oc2ccc(NS(=O)(=O)c3ccc(C)cc3)cc12,28%
2,Cc1cc(C)nc(NS(=O)(=O)c2ccc(NC(=O)c3ccccc3O)cc2)n1,127%
3,COc1ccc(-c2noc(CN(C)S(=O)(=O)c3c(C)cc(C)cc3C)n2)cc1OC,78%
4,O=C(CSc1nc2c([nH]c3ccccc32)c(=O)n1-c1ccccc1)N1CCCc2ccccc21,128%
5,O=C(CC1(O)C(=O)N(CCc2ccccc2)c2ccc(Br)cc21)c1ccccc1O (stereo unspecified),6% (active)
6,O=c1c2cc3c(nc2ncn1Cc1ccc(Cl)cc1)CCCC3,76%
7,Fc1ccc([C@@H]2Nc3ccccc3[C@@H]3C=CC[C@@H]32)cc1,88%
8,COC(=O)c1cc(S(=O)(=O)N2CCN(c3ccc(C)cc3C)CC2)cn1C,65%
9,CCC(Cn1nnc2ccccc2c1=O)NC(=O)Nc1ccccc1OC (stereo unspecified),93%
10,CCOc1ccc(-c2c(C)nn3c(C)c(C(=O)NCC(C)c4ccccc4)cnc23)cc1OCC (stereo unspecified),72%
11,COc1ccc(Cc2nc3ccccc3n2Cc2ccccc2C)cc1,1% (active)
12,COc1cccc(-c2nc(SCc3cc(=O)c4ccc(C)c(C)c4[nH]3)n[nH]2)c1,97%
13,CC(C)C1N(c2ccccc2)CCN1c1ccccc1,110%
14,Cc1ccc(C(=O)CSc2nc3cc(C(=O)NC4CCCC4)ccc3c(=O)n2CC2CCCO2)c(C)c1 (stereo unspecified),63%
15,CCc1ccc(C(=O)c2cn(CC(=O)Nc3ccc4c(c3)OCO4)c3cc(OC)c(OC)cc3c2=O)cc1,107%
16,CCc1ccc(NC(=O)CCn2cnc3ccccc3c2=O)cc1,72%
17,O=C(Cn1cnc2onc(-c3ccc(F)cc3)c2c1=O)N1CCN(c2ccccc2F)CC1,71%
18,CC1CCc2c(sc3nc(SCC(=O)Nc4c[nH]c(=O)[nH]c4=O)[nH]c(=O)c23)C1 (stereo unspecified),107%
19,CCOC(=O)c1c(C)[nH]c(CCC(=O)Nc2ccc(C)c(F)c2)c1C,70%
20,Cc1cc(C)cc(NC(=O)COc2cccc3c(=O)n(C)ccc23)c1,72%
21,O=C(CSCc1ccccc1Cl)N/N=C/c1ccc(O)cc1O,122%

row,Structure (SMILES),survival
1,COc1ccc(Cl)cc1NCc1nnc2n1CCCCC2,0% (active)
2,CCCOC(=O)c1ccc(Cn2nnc3sc4c(c3c2=O)CCC(C)C4)cc1 (stereo unspecified),77%
3,Cc1ccc(N2CCN(C(=O)C3CCN(c4ncnc5c4nc4n5CCCCC4)CC3)CC2)c(C)c1,55%
4,Fc1ccc(CNc2nc(-c3ccc(Cl)cc3)cc(C(F)(F)F)n2)cc1,-5% (active)
5,COc1cccc(NC(=O)CSc2nccn2C2CCCC2)c1,73%
6,CCn1cc(S(=O)(=O)c2cc(C)cc(C)c2)c(=O)c2cc(F)c(N3CCCC3)cc21,129%
7,O=C(NCC(c1ccco1)S(=O)(=O)c1cccs1)c1ccccc1F (stereo unspecified),80%
8,OCCCn1c(-c2ccc(F)cc2)csc1=Nc1ccc(F)cc1,9% (active)
9,CCn1c(CN2CCOCC2)nc2cc(NC(=O)c3ccc([N+](=O)[O-])cc3)ccc21,90%
10,COc1ccc2c(c1)c1c(c(=O)n(CCc3ccccc3)c(=O)n1Cc1ccccc1)n2C,57%
11,CCOC(=O)c1ccc(Nc2cc(-c3ccccc3)nc(C)n2)cc1,83%
12,CCOC(=O)c1cnc(NCc2ccc(OC)cc2OC)c2ccccc12,117%
13,CCCCn1c(=N)n(CCOc2ccccc2OC)c2ccccc21,81%
14,Cc1c(Cl)ccc2sc(N3CCN(C(=O)CS(=O)(=O)c4ccccc4)CC3)nc12,124%
15,COc1ccc(S(=O)(=O)c2cc3cc(C(C)(C)C)cc(O)c3oc2=O)cc1,10% (active)
16,Cc1c(C(=O)NCc2ccccc2Cl)sc2nc[nH]c(=O)c12,82%
17,O=C(Nc1cccc(Cl)c1)C1CCCN(c2ncnc3c2nc2n3CCCCC2)C1 (stereo unspecified),36%
18,CCOc1ccc(NC(=O)N2CCC(CN3CCc4ccccc4C3)CC2)cc1,-3% (active)
19,CC(C)c1ccc(C2c3c(-c4ccccc4O)n[nH]c3C(=O)N2Cc2ccncc2)cc1 (stereo unspecified),106%
20,COCCn1c(CNC(=O)c2cccc(N(C)C)c2)nc2cccnc21,65%
21,CN1CCc2nc3sc(C(=O)c4ccc5c(c4)OCO5)c(N)c3cc2C1,116%

row,Structure (SMILES),survival
1,Cc1ccc(Nc2ncnc3c2nc2n3CCCC2)c(Br)c1,111%
2,COC(=O)c1c(NC(=O)COc2ccc(Cl)cc2C)sc2c1CCCCC2,83%
3,CCC(C)NC(=O)c1c(C)oc2nc(C)nc(N3CCOCC3)c12 (stereo unspecified),88%
4,COc1ccc(-c2cc(C(F)(F)F)nc(SCC(=O)N3CCC(C)CC3)n2)cc1,55%
5,CCOc1nc(-c2ccccc2)ccc1-c1noc(-c2ccc(C)cc2)n1,109%
6,COc1ccccc1N(C)C(=O)Cn1c(=O)oc2cc(S(=O)(=O)N3CCCC3)ccc21,127%
7,COc1cc(C2C(=O)N(C3CCCCC3)CC(=O)N2CCc2ccccc2)ccc1OC(C)C (stereo unspecified),89%
8,CCCSc1nc2sc3c(c2c(=O)n1-c1ccccc1)CCC(C)C3 (stereo unspecified),1% (active)
9,CCC(=O)Nc1ccc(CC)cc1-c1nc2ccccc2n(CC(=O)Nc2ccccc2C)c1=O,88%
10,Cc1cccc(NC(=O)c2ccc(F)c(S(=O)(=O)N3CCN(c4ccc(F)cc4)CC3)c2)c1,-3% (active)
11,O=C(NC1CCCC1)C(c1ccc(O)cc1)N(C(=O)Cn1nnc(-c2cccs2)n1)C1CCCC1 (stereo unspecified),100%
12,COc1ccc(CNC(=O)CCC2N=C3c4ccccc4N=C(SCc4ccccc4F)N3C2=O)cc1 (stereo unspecified),10% (active)
13,Cc1ccccc1Cn1c(CN2CCC(C(=O)NCc3ccc(Cl)cc3)CC2)cc2ccccc21,60%
14,COc1ccccc1-c1cc(C(=O)Nc2sc3c(c2C#N)CCCC3)no1,140%
15,COc1ccc(-c2noc(COc3cc(C)ccc3C)n2)cc1OC,0% (active)
16,COc1ccc2c(c1)CCc1c(C(=O)Nc3c(C)nn(Cc4ccc(Cl)cc4)c3C)noc1-2,64%
17,COc1ccc(N2C(=O)CSC23C(=O)N(Cc2ccccc2F)c2ccccc23)cc1Cl (stereo unspecified),68%
18,Cc1cccc(-c2noc(CN(C(=O)c3ccc(C)c(C)c3)C(C)C)n2)c1,0% (active)
19,COc1ccc(N2CCN(CC(O)COc3ccc(C)cc3C)CC2)cc1 (stereo unspecified),87%
